Screens (PubChem BioAssay)
H9c2 protect: protects H9c2 cardiomyocytes from peroxide injury. H2O2 injury protection, ATPLite, 2 h. protection from H2O2 cell death, % at 20 µM. 0.63% of 360,000 active. AID 588492;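 active = compounds giving at least 50% protection of heart cells from peroxide-induced death in the single-dose screen, raw or plate-pattern-corrected value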;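 also: 0% = DMSO wells with peroxide and 100% = DMSO wells without peroxide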
PHOSPHO1 inh: PHOSPHO1 (human) inhibition; recombinant PHOSPHO1, absorbance phosphatase assay; 1.1% of 290,000 active; inhibition, % at 13.3 µM; Q8TCT1; AID 1565; in the data active = inhibition above about 60%
Target sequence (Q8TCT1 whole entry, looked up): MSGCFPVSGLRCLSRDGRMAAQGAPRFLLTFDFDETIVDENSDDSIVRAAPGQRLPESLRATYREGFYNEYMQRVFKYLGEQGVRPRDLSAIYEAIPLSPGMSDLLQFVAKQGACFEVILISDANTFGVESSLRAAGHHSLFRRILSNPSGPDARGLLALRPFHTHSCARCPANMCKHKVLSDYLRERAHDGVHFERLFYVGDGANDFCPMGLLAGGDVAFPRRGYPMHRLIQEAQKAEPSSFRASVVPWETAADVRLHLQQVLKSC
PfM18AAP inh-1: PfM18AAP enzyme inhibition | recombinant PfM18AAP, H-Glu-NHMec fluorogenic cleavage | inhibition, % at 7.35 µM | 1.2% of 290,000 active | AID 1822;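 active = inhibition above the campaign mean inhibition over all tested compounds plus 3 SD, cut at about 28% in these data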;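 also: 0% = plate median of test compound wells and 100% = 2 mM ZnCl2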
ALR inh: human ALR oxidase inhibition via reduced H2O2 | inhibition, % (no concentration beside the values) | purified ALR, DTT oxidation, H2O2 HRP-luminol luminescence | 3.8% of 290,000 active | P55789;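 active = mean replicate inhibition above about 79%, with every replicate also reaching it, limit read from the data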
Target sequence (P55789 whole entry, looked up): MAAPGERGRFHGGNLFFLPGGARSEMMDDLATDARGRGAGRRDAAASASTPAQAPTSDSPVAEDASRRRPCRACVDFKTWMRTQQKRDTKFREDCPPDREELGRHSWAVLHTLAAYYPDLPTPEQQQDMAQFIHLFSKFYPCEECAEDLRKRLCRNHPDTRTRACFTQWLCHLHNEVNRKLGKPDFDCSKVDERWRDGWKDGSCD
PfGluPho inh: PfG6PD (Plasmodium falciparum) enzyme inhibition. PfGluPho enzyme, NADPH resazurin-diaphorase fluorescence. inhibition, % at 20 µM. 0.78% of 350,000 active. AID 504690;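 active = inhibition reaching at least a set limit at 20 µM in the primary screen, cut at about 59% in these data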;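 also: 0% = DMSO wells with substrate and 100% = DMSO wells lacking glucose-6-phosphate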
PfM18AAP inh-2: PfM18AAP inhibition, confirmation. shares compounds with PfM18AAP inh-1. recombinant PfM18AAP, H-Glu-NHMec fluorogenic cleavage. 28% of 2,400 active. AID 2170. inhibition, % at 7.35 µM;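 active = mean inhibition over replicate wells above the hit cutoff set for the earlier primary screen, cut at about 29% in these data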;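 also: 0% = median of test compound wells and 100% = 2 mM ZnCl2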
CTSL1 confirm: counter-screen for PFM18AAP inhibitors: confirmation of human cathepsin L inhibitors; shares compounds with PfM18AAP inh-1; purified cathepsin L1, Z-Leu-Arg-MCA fluorescence; inhibition, % at 5.96 µM; 2,400 tested, under 10 active;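 active = average inhibition across replicates above the hit cutoff set in the earlier primary screen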;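 also: 0% = median of test compound wells and 100% = Z-Phe-Ala-diazomethylketone 1 µM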
Starred values were filed as active, the others as inactive. Rows were chosen to be rich in hits. Some 5.6% of all compounds tested hit in one or more screens of this group.

How did O=C(CNc1ccc(Oc2ccccc2)cc1)N1CCOCC1 do in these assays?
H9c2 protect: 2; PHOSPHO1 inh: -3; PfM18AAP inh-1: 42*; ALR inh: -9; PfGluPho inh: 13; PfM18AAP inh-2: -37; CTSL1 confirm: -3

Results for CCCC1NC(=O)c2cccnc2-n2c1nc1cc(C)cc(C)c1c2=O (stereo not given) ?
H9c2 protect: 1; PfGluPho inh: -2

Results for O=C(NC1CCCC1)c1ccc2c(c1)N(Cc1ccccc1)CCS2 ?
H9c2 protect: 0; PHOSPHO1 inh: 34; PfM18AAP inh-1: 10; ALR inh: 17; PfGluPho inh: 8

Results for O=C(Nc1cccn2nc(COCCO)nc12)C(c1ccccc1)c1ccccc1 ?
H9c2 protect: 23

What do the screens show for `CCN(CC)c1ccc(/C=N/NC(=S)NC)c(O)c1`?
H9c2 protect: 30; PHOSPHO1 inh: -22; PfM18AAP inh-1: 41*; ALR inh: 98*; PfGluPho inh: -5; PfM18AAP inh-2: 10; CTSL1 confirm: 12

How did CCN(CC)CCNC(=O)c1cccc(NC(=O)C(=O)c2cc(Br)ccc2NC(C)=O)c1 do in these assays?
H9c2 protect: 6; PHOSPHO1 inh: 7; PfM18AAP inh-1: -3; PfGluPho inh: 11

What do the screens show for `NC(=O)c1ccsc1NC(=O)COC(=O)COc1ccccc1[N+](=O)[O-]`?
H9c2 protect: -9; ALR inh: -1; PfGluPho inh: 5

How did CCc1cccc(NC(=O)COC(=O)/C=C/c2cccs2)c1 do in these assays?
H9c2 protect: -3; ALR inh: -5; PfGluPho inh: 9

What do the screens show for `O=c1c2ccccc2c(/C=N/n2cnnc2)c(O)n1-c1ccccc1`?
H9c2 protect: -4; PHOSPHO1 inh: -3; PfM18AAP inh-1: 65*; ALR inh: 30; PfGluPho inh: 0; PfM18AAP inh-2: 72*; CTSL1 confirm: 1

What do the screens show for `COc1ccc(NC(=S)Nn2cnnc2)cc1OC`?
H9c2 protect: -6; PHOSPHO1 inh: -90; PfM18AAP inh-1: 79*; PfGluPho inh: 47; PfM18AAP inh-2: 76*; CTSL1 confirm: 0

Results for COc1ccccc1-c1nnc(SCC(=O)Nc2cccnc2Cl)n1C ?
H9c2 protect: 5; ALR inh: -9; PfGluPho inh: 2

How did CC(=O)C1=C(C)Nc2cc(C(F)(F)F)ccc2S1 do in these assays?
H9c2 protect: 3; PHOSPHO1 inh: 96*; PfM18AAP inh-1: 36*; PfGluPho inh: 46; PfM18AAP inh-2: -4; CTSL1 confirm: -1

What do the screens show for `O=C(N/N=C/c1ccc(-c2cccc([N+](=O)[O-])c2)o1)[C@H]1C[C@@H]1c1ccccc1`?
H9c2 protect: -1; PHOSPHO1 inh: 5; PfM18AAP inh-1: -1; ALR inh: -21; PfGluPho inh: -10

Results for Cc1cccc(OCC(=O)NCC(=O)N/N=C/c2ccc(O)cc2O)c1 ?
H9c2 protect: 48; PHOSPHO1 inh: 38; PfM18AAP inh-1: 15; ALR inh: 7; PfGluPho inh: -36

How did CCOc1cc(C(=O)Nc2ccc(C)cc2C)ccc1OCC(=O)N1CCCCC1 do in these assays?
H9c2 protect: 10; PHOSPHO1 inh: 4; PfM18AAP inh-1: -5; ALR inh: -2; PfGluPho inh: 5

Results for Cc1ccc(NC(=O)CN(C)C(=O)COC(=O)c2nc3nccc(C)n3n2)cc1 ?
H9c2 protect: 4; PfGluPho inh: -3

What do the screens show for `Oc1ccc(/C=N/n2c(COc3ccccc3)n[nH]c2=S)cc1O`?
H9c2 protect: 13; PHOSPHO1 inh: 19; PfM18AAP inh-1: 53*; ALR inh: 100*; PfGluPho inh: -7; PfM18AAP inh-2: 20; CTSL1 confirm: -8

What do the screens show for `Cc1ccc(NC(=O)NC2CCN(S(=O)(=O)c3ccc(F)cc3)CC2)cc1`?
H9c2 protect: -5; PHOSPHO1 inh: 9; PfM18AAP inh-1: -2; ALR inh: 0; PfGluPho inh: 10

What do the screens show for `CCN1C(=O)[C@H]2[C@H]3CN=C(SCc4ccc(C)cc4)N3[C@@](CC)(C(=O)OC)[C@H]2C1=O`?
H9c2 protect: -1; PfGluPho inh: 8
